# According to PubChem BioAssay AID1209 (Sanford-Burnham Center for Chemical Genomics, 2008):
# Screen size: about 190,000 compounds; about 810 (0.43%) were called active. No stated cut-off is given here; in the data, active means inhibition above about 50%; inactive means the rest. The sample as a whole holds a higher share of actives than the screen did.
# Biological target: Mannose-6-phosphate isomerase (Homo sapiens) (UniProt P34949)
# Assay: inhibitors of human PMI, primary screen, biochemical, fluorescence intensity, coupled assay (AID 1209);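 further: plate controls were DMSO vehicle for no effect and wells lacking substrate for full effect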
# Conditions: purified PMI enzyme, at 20 µM, hits give high values
# Mannose-6-phosphate isomerase (Homo sapiens), sequence (P34949 whole entry, looked up): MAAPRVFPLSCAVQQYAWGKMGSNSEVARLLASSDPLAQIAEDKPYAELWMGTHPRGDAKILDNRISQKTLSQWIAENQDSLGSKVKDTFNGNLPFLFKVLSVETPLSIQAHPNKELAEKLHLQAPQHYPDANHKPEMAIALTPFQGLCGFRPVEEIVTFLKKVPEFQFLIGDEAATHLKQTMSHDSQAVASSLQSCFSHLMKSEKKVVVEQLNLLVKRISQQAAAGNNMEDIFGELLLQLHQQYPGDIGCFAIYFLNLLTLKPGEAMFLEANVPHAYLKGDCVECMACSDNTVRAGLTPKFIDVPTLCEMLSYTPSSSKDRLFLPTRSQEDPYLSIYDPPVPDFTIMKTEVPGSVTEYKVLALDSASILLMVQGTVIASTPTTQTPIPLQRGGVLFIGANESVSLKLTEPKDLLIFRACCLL
row,SMILES,inhibition
1,CCCCn1cnc(C(=O)OCC)c1N,-3.8% (inactive)
2,CC(C)(Cl)C1Cc2cc3ccc(=O)oc3cc2O1 (centres undefined),6.2% (inactive)
3,O=[N+]([O-])c1cccc(-c2nc3ccc([N+](=O)[O-])cc3[nH]2)c1,-13.7% (inactive)
4,CC(=O)N1CCc2cc(S(=O)(=O)CCC(=O)N3CCc4ccccc4C3)ccc21,-7.9% (inactive)
5,Cc1cc(C)nc(NC(=O)c2csnn2)c1,-0.9% (inactive)
6,CN(C)c1cc(N/N=C/c2ccc(Cl)cc2)nc(N(C)C)n1,67.4% (active)
7,CCNC(=O)CC1SC(=Nc2ccc(C)cc2)NC1=O (centres undefined),-4.7% (inactive)
8,CCOC(=O)C1CCCN(c2cc(NCCCO)c([N+](=O)[O-])c3nonc23)C1 (centres undefined),32.9% (inactive)
9,CN1CCc2ccccc2C1C1CCNCC1 (centres undefined),-2.5% (inactive)
10,COc1ccc2c(c1O)-c1ccccc1CCN(C)C2,-0.5% (inactive)
11,CC(NC(=O)c1ccc2c(c1)OCCO2)C(=O)O (centres undefined),-5.6% (inactive)
12,CCO/C=N/c1c(C#N)c2c(c(=S)n1C)COC(C)(C)C2,5.8% (inactive)
13,Oc1ccc(F)c2cccnc12,50.9% (active)
14,Cc1cc2cc(C=C(C#N)C#N)c(Cl)nc2cc1C,20.3% (inactive)
15,CCOc1ccc(CCNC(=O)COC(=O)c2cccc(OC)c2O)cc1OCC,5.3% (inactive)
16,CCOC(=O)c1ccc(NC(=O)CSCC(=O)OCC(=O)c2ccccc2)cc1,19.6% (inactive)
17,O=C(CN1CCN(Cc2ccccc2)CC1)c1ccccc1,2% (inactive)
18,Fc1ccc(Nc2nc3ccccc3s2)cc1,7.9% (inactive)
19,COC(=O)Cn1c(=O)n(CCc2ccccc2)c(=O)c2c3c(sc21)CCCC3,23% (inactive)
20,CCc1ccc(NC(=S)NCc2ccccc2)cc1,-2.6% (inactive)
21,Cc1cc(C(=O)Nc2ccc(C(=O)O)cc2)c(-c2ccccc2)o1,4% (inactive)
22,CCOC(=O)C1=C(C)NC2(O)c3ccccc3C(=O)C12O (centres undefined),12.1% (inactive)

row,SMILES,inhibition
1,O=C(c1ccccc1)C(C(=O)N1CCc2ccccc2C1)n1ccccc1=O (centres undefined),8.6% (inactive)
2,COc1ccc(CCNC(=O)c2nnn(-c3cccc(C)c3)c2N)cc1OC,4.4% (inactive)
3,C=CCSc1nc2sc3c(c2c(=O)n1CC=C)CCc1ccccc1-3,10.5% (inactive)
4,COc1ccc(N2C(=O)/C(=C/c3cccs3)NC2=S)cc1,65.2% (active)
5,Cc1ccc(C(=O)N/N=C\c2ccccc2[N+](=O)[O-])cn1,-13.1% (inactive)
6,COCCN(CCOC)c1nc(N)c2c(N)nc3c(c2c1C#N)CC(=O)N3Cc1ccc(Cl)cc1,20.6% (inactive)
7,CCOC(=O)COn1c(=O)c(C)[n+]([O-])c2ccccc21,4.8% (inactive)
8,COc1ccccc1N1CSC2=C(C#N)C(c3ccc(SC)cc3)CC(=O)N2C1 (centres undefined),-29.2% (inactive)
9,C/C(=N\NC(=O)COc1ccc(C(C)(C)C)cc1)c1ccc2c(c1)OCCO2,19% (inactive)
10,O=C(COC(=O)c1ccccc1Br)NCCC1=CCCCC1,5.8% (inactive)
11,COc1cc(C)nc(N2CCC(C(N)=O)CC2)n1,-2.7% (inactive)
12,COC(=O)c1ccc(NC(=O)CSc2n[nH]c(-c3ccncc3)n2)cc1,11.1% (inactive)
13,CCOC(=O)Cc1csc(NC(=O)c2c(O)c3ccccc3n(C)c2=O)n1,7.5% (inactive)
14,CCC(CC)=C(C#N)C(=O)NC1CCCCC1,-12.5% (inactive)
15,CCOC(=O)Cn1nc(C)n(-c2ccc(C(C)(C)C)cc2)c1=O,12.5% (inactive)
16,Nc1ccn(Cc2ccc(F)cc2)n1,-1.5% (inactive)
17,O=C(O)C1Sc2[nH]c(=O)sc2C2c3cc(Cl)ccc3OC(=O)C12 (centres undefined),50.4% (active)
18,Cc1nnc(SCC(=O)c2ccc([N+](=O)[O-])cc2)s1,2.6% (inactive)
19,COCCN=C1Sc2nc3c(C)cccc3cc2CN1Cc1ccco1,51% (active)
20,Cc1cc(C)n2cc(CSc3ccccn3)nc2n1,-5.1% (inactive)
21,O=c1c2ccccc2sn1-c1cc(S(=O)(=O)N2CCOCC2)ccc1N1CCOCC1,104% (active)
22,Cc1cccc(OCC(=O)N/N=C\c2cn(C)c3ccccc23)c1,5.4% (inactive)

row,SMILES,inhibition
1,O=C1Nc2ccccc2C(O)(C(=O)NCc2ccco2)N1c1ccccc1 (centres undefined),1.5% (inactive)
2,CCOC(=O)c1ccc(N=c2scc(C)n2CC)cc1,-8.8% (inactive)
3,CCN(CC)S(=O)(=O)c1ccc(OC)c(NC(=O)c2cc3c(=O)n4ccccc4nc3s2)c1,10% (inactive)
4,O=C(c1cn[nH]c1)c1cc(F)ccc1O,12.2% (inactive)
5,O=C(CCN1CCN(c2ccccc2)CC1)N/N=C/c1ccccc1O,-8.5% (inactive)
6,CCc1c(C)sc(NC(=O)C2CC2c2ccccc2)c1C(N)=O (centres undefined),7.7% (inactive)
7,COc1cc(OC)c(C2CC(=O)N3CN(c4ccccc4)CSC3=C2C#N)cc1OC (centres undefined),41.2% (inactive)
8,CN=c1scc(-c2cccs2)n1/N=C/c1ccccc1O,5.2% (inactive)
9,CCn1c(SCC(=O)Nc2cc(C)on2)nc2c(c1=O)SC(C)C2 (centres undefined),8.4% (inactive)
10,COc1ccc(-c2cc(C(=O)Nc3cc(S(=O)(=O)N4CCOCC4)ccc3N3CCOCC3)c3ccccc3n2)cc1,-22.7% (inactive)
11,CC1(C#CC[N+]2(C)CCCCC2)CCC2C(O1)c1ccccc1OC2(C)C (centres undefined),105% (active)
12,COc1ccc(CCNC(=O)c2nnn(CC(=O)Nc3cccc(F)c3)c2N)cc1OC,-0.3% (inactive)
13,COC(=O)/C=c1/sc2nc3ccccc3n2c1=O,75.6% (active)
14,O=C(CCCc1nc2ccccc2s1)Nc1ccccc1,-15.5% (inactive)
15,CCCN(CC1CC1)c1nc(N)c2c(N)nc(OC)cc2c1C#N,47.8% (inactive)
16,CCOc1ccc(C(=S)N2CCOCC2)cc1OCC,-6.6% (inactive)
17,COCCN=C1Sc2nc3ccc(C)cc3cc2CN1Cc1ccco1,-63.1% (inactive)
18,COc1cc(O)c2c(c1)OC(c1ccc(O)cc1)CC2=O (centres undefined),-1.3% (inactive)
19,CCCCn1c(-c2ccco2)n[nH]c1=S,5.8% (inactive)
20,O=C(NNC(=O)C(c1ccccc1)c1ccccc1)c1ccccn1,10.3% (inactive)
